Results reported in PubChem BioAssay AID1159580 (chemical genetic matrix, 2015).
Several values for one entry are separate records, joined by “and”; a condition that tells them apart may be missing. Equal values may be shown once. Screen size: about 5,500 compounds; about 2,000 (36%) were called active. Inconclusive results (about 18%) are left out. No stated cut-off is given here; in the data, active means normalized growth mostly below about 0.91 (no sharp cut-off); inconclusive means no clear call, values can overlap the other calls; inactive means mostly above about 0.92. The list shows a part of the results.

Assay: chemical genetic growth profiling, strain panel (AID 1159580);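 further: tested at 20 µM; growth read once vehicle control cultures reached saturation at 30 °C; 1 = growth at the plate median or of vehicle wells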
Details: S. cerevisiae deletion strains, growth OD

Measured: normalized growth

CC1=C2C(=CO[C@H](C)[C@H]2C)C(=O)C(C(=O)O)=C1O
0.947 (inactive) and 0.851 (active): locus YJL095W, strain BCK1, stronger effect = lower value
0.977 (inactive) and 0.85 (active): locus YHR030C, strain SLT2, stronger effect = lower value
active: locus YHR079C, strain IRE1, stronger effect = lower value 0.794
inactive: locus YAL021C, strain ccr4, stronger effect = lower value 0.993 | locus YAL026C, strain drs2, stronger effect = lower value 0.982 | locus YAL030W, strain snc1, stronger effect = lower value 0.977 | locus YBL061C, strain skt5, stronger effect = lower value 0.977 | locus YBR009C, strain hhf1, stronger effect = lower value 0.975 | locus YBR021W, strain FUR4, stronger effect = lower value 0.995 | locus YBR023C, strain chs3, stronger effect = lower value 0.97 | locus YBR171W, strain sec66, stronger effect = lower value 0.981 | locus YBR229C, strain ROT2, stronger effect = lower value 0.978 | locus YBR231C, strain swc5, stronger effect = lower value 0.979 | locus YBR279W, strain paf1, stronger effect = lower value 0.989 | locus YCL011C, strain gbp2, stronger effect = lower value 0.975 | locus YCL016C, strain dcc1, stronger effect = lower value 0.967 | locus YCL029C, strain bik1, stronger effect = lower value 0.986 | locus YCL061C, strain MRC1, stronger effect = lower value 0.967 | locus YCL069W, strain vba3, stronger effect = lower value 0.991 | locus YCR088W, strain abp1, stronger effect = lower value 0.973 | locus YDL005C, strain med2, stronger effect = lower value 0.971 | locus YDL035C, strain GPR1, stronger effect = lower value 0.995 | locus YDL040C, strain nat1, stronger effect = lower value 0.98 | locus YDL074C, strain BRE1, stronger effect = lower value 0.996 | locus YDL101C, strain DUN1, stronger effect = lower value 0.989 | locus YDL134C, strain PPH21, stronger effect = lower value 0.996 | locus YDL185W, strain tfp1, stronger effect = lower value 0.991 | locus YDL192W, strain arf1, stronger effect = lower value 0.983 | locus YDR001C, strain nth1, stronger effect = lower value 0.98 | locus YDR069C, strain doa4, stronger effect = lower value 0.976 | locus YDR101C, strain arx1, stronger effect = lower value 0.983 | locus YDR137W, strain rgp1, stronger effect = lower value 0.912 | locus YDR150W, strain NUM1, stronger effect = lower value 0.981 | locus YDR159W, strain sac3, stronger effect = lower value 0.957 | locus YDR162C, strain NBP2, stronger effect = lower value 0.978 | locus YDR195W, strain ref2 0.969 | locus YDR297W, strain sur2, stronger effect = lower value 0.989 | locus YDR318W, strain mcm21, stronger effect = lower value 0.989 | locus YDR334W, strain swr1, stronger effect = lower value 0.991 | locus YDR335W, strain msn5, stronger effect = lower value 0.994 | locus YDR388W, stronger effect = lower value 0.979 | locus YDR392W, strain spt3, stronger effect = lower value 0.821 | locus YDR502C, strain sam2, stronger effect = lower value 0.971 | locus YEL003W, strain gim4, stronger effect = lower value 0.988 | locus YEL037C, strain rad23, stronger effect = lower value 0.997 | locus YEL061C, strain CIN8 (second series), stronger effect = lower value 0.99 | locus YEL061C, strain CIN8, stronger effect = lower value 0.979 | locus YER015W, strain faa2, stronger effect = lower value 0.98 | locus YER016W, strain bim1, stronger effect = lower value 0.976 | locus YER110C, stronger effect = lower value 0.985 | locus YER111C, strain swi4, stronger effect = lower value 0.983 | locus YER155C, strain BEM2 (second series), stronger effect = lower value 0.938 | locus YER155C, strain BEM2, stronger effect = lower value 0.982 | locus YER167W, strain BCK2, stronger effect = lower value 0.969 | locus YFR010W, strain ubp6, stronger effect = lower value 0.991 | locus YGL078C, strain dbp3, stronger effect = lower value 0.987 | locus YGL086W, strain mad1, stronger effect = lower value 0.96 | locus YGL167C, strain pmr1, stronger effect = lower value 0.963 | locus YGL173C, strain kem1, stronger effect = lower value 0.983 | locus YGL227W, strain vid30, stronger effect = lower value 0.989 | locus YGL240W, strain doc1, stronger effect = lower value 0.97 | locus YGL248W, strain PDE1, stronger effect = lower value 0.991 | locus YGL253W, strain hxk2, stronger effect = lower value 1.01 | locus YGR135W, strain pre9, stronger effect = lower value 0.999 | locus YGR229C, strain SMI1, stronger effect = lower value 0.989 | locus YGR252W, strain gcn5, stronger effect = lower value 1.06 | locus YHR013C, strain ard1, stronger effect = lower value 0.94 | locus YHR027C, strain rpn1, stronger effect = lower value 0.977 | locus YHR079C, strain IRE1 (second series), stronger effect = lower value 0.985 | locus YHR094C, strain hxt1, stronger effect = lower value 0.975 | locus YHR129C, strain ARP1, stronger effect = lower value 0.982 | locus YHR142W, strain chs7, stronger effect = lower value 1.01 | locus YHR200W, strain rpn10, stronger effect = lower value 0.989 | locus YIL066C, strain RNR3, stronger effect = lower value 0.995 | locus YIL073C, strain SPO22, stronger effect = lower value 0.993 | locus YIL125W, strain kgd1, stronger effect = lower value 0.965 | locus YIR030C, strain dcg1, stronger effect = lower value 0.976 | locus YJL092W, strain hpr5, stronger effect = lower value 0.989 | locus YJL095W, strain BCK1 (second series), stronger effect = lower value 0.974 | locus YJL115W, strain asf1, stronger effect = lower value 0.987 | locus YJL129C, strain trk1, stronger effect = lower value 0.927 | locus YJL134W, strain LCB3, stronger effect = lower value 0.975 | locus YJL154C, strain vps35, stronger effect = lower value 0.993 | locus YJL164C, strain tpk1, stronger effect = lower value 0.974 | locus YJL166W, strain qcr8, stronger effect = lower value 0.983 | locus YJL168C, strain set2, stronger effect = lower value 0.98 | locus YJL187C, strain SWE1 (second series), stronger effect = lower value 0.995 | locus YJL187C, strain SWE1, stronger effect = lower value 0.979 | locus YJR043C, strain POL32, stronger effect = lower value 1.02
